These results are taken from PubChem BioAssay AID1209 (Sanford-Burnham Center for Chemical Genomics, 2008).

Screen size: about 190,000 compounds; about 810 (0.43%) were called active. Rule as the data show it: active = inhibition above about 50%; inactive = the rest. What follows is part of a selection rich in actives, with near analogues and random picks from the rest.

The target of the experiment is Mannose-6-phosphate isomerase (Homo sapiens) (UniProt P34949). Briefly: MPI enzyme activity inhibition – biochemical, fluorescence intensity, coupled assay, primary screen (AID 1209).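 Also: plate controls were DMSO vehicle for no effect and wells lacking substrate for full effect.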 To be noted: purified PMI enzyme, at 20 µM, stronger effect = higher value.
Chain of Mannose-6-phosphate isomerase (Homo sapiens) (P34949 whole entry, looked up): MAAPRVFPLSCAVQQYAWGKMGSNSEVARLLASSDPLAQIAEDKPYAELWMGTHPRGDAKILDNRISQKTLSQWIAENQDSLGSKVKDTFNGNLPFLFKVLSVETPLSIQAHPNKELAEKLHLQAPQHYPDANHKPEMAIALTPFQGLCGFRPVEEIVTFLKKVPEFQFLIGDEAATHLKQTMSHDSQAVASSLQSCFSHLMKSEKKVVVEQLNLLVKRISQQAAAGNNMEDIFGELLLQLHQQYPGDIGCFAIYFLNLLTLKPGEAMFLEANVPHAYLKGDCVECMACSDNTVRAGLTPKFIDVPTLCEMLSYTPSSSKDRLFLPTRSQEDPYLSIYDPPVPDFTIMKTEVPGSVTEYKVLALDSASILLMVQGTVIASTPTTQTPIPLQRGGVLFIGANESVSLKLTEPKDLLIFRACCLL
As for `CCCn1c(CNS(=O)(=O)c2ccc(C)cc2)nc2ccccc21`, the inhibition was 83.3% (active). With `CCCCCCn1c(=O)[nH]c2nc3cc(N)c(C)cc3nc2c1=O` the figure was 35.2% (inactive); with `CCOC(=O)NC1(NCC(C)C)Oc2ccccc2O1`, 42.4% (inactive).

On to `Cc1ccc(N2CCN(CC(=O)Nc3c(C(=O)C4CC4)oc4ccccc34)CC2)cc1`, for which the inhibition is -11.1% (inactive). The value for `CCOC(=O)c1c2ccc(OCC(=O)NN)cc2n2ccccc12` was 81.3% (active); that for `O=C(Nn1cnc2ccccc2c1=O)c1cccc(Cl)c1` was 3% (inactive). The value for `O=C1c2ccccc2C(=O)N1CN(C(=O)COc1ccccc1)c1ccccc1` was 3.5% (inactive); that for `S=C(c1ccc(-c2ccccc2Cl)o1)N1CCCCC1` was 10.9% (inactive); that for `CCOC(=O)c1ccc(-n2c(N)c(C(=O)NCC3CCCO3)sc2=S)cc1` (stereo not given) was 31.5% (inactive).

Regarding `CC(=O)N(Cc1ccc(Br)cc1)c1cccc(C)c1C`, the inhibition was 5.3% (inactive). With `O=S1(=O)CCN2C(c3cccc4ccccc34)=CSC2=N1` the figure was 2.1% (inactive); with `CCN(CC)c1ccc(NC(=O)c2ccccc2)cc1S(=O)(=O)Nc1ccccc1OC`, 30.8% (inactive). With `Cc1ccc(NCc2ccccc2O)cc1` the figure was 13.8% (inactive). With `CCOc1ccc(NC(=O)NC(C)CC)cc1` (stereo not given) the figure was -3.9% (inactive); with `O=C(C1CCC(C(=O)N2CCc3ccccc32)CC1)N1CCc2ccccc21` (stereo not given), 3.2% (inactive); with `COc1ccc(N=Nc2cnc(C)nc2-c2ccccc2)cc1`, 3.6% (inactive). Regarding `CNC(=S)N(CCc1c(C)[nH]c2ccc(OC)cc12)Cc1cccnc1`, the inhibition was 16% (inactive). With `CCOc1ccc(OCC(=O)OCn2c(SC)nnc(C)c2=O)cc1` the figure was 15.9% (inactive). With `CC1(C)C/C(=N\O)c2cc3c(nc2C1)CCCC3` the figure was -3% (inactive); with `COC(=O)c1ccc2c(c1)C(=O)/C(=C/c1ccc(O)cc1)O2`, 8% (inactive). In the case of `N#Cc1c(NCCN)nc(NCc2ccccc2)c2c1CCN(Cc1ccccc1)C2`, the inhibition is 17.8% (inactive). The value for `CC(C)CN(CC(C)C)S(=O)(=O)N1CCC(C(=O)NCc2ccc(F)cc2)CC1` was 2.6% (inactive); that for `COc1cc(NC(=O)C(C)Oc2ccccc2)c(C(=O)O)cc1OC` (stereo not given) was 10.7% (inactive); that for `O=C(N/N=C/c1ccc(-c2ccccc2[N+](=O)[O-])o1)c1cncc(Br)c1` was 33.3% (inactive). The value for `Cc1ccc(C(=O)CSc2nsc(C)c2C#N)cc1` was 7.2% (inactive); that for `O=C(Nc1cc(N2CCOCC2)ncn1)NC1(C(F)(F)F)Oc2ccc(Cl)cc2O1` (stereo not given) was 74.1% (active); that for `CCOC(=O)C1CCN(S(=O)(=O)c2ccc(CC)cc2)CC1` was -5.3% (inactive).

`Cn1c(=Nc2ccc(N3CCOCC3)cc2)ccc2ccccc21`: the inhibition was 78.4% (active).

Regarding `CC1=C/C(=N\OS(=O)(=O)c2ccccc2)C=CC1=O`, the inhibition is 96.1% (active). With `Cc1cc(N/N=C/c2ccc(Cl)cc2)nc(NCc2ccccc2)n1` the figure was 21.7% (inactive); with `Cc1cc2nc[nH]c2cc1[N+](=O)[O-]`, 4% (inactive).

On to `COc1cc(C(=O)NCc2ccccc2)cc(Br)c1OC`, for which the inhibition is 1.2% (inactive). Regarding `COc1ccc(S(=O)(=O)N2Cc3ccccc3CC2C(=O)O)cc1OC` (stereo not given), the inhibition is -6.9% (inactive).

For the compound `Cc1n[nH]c(=S)n1/N=C/c1ccc(OCc2ccc(Cl)cc2)cc1`, the inhibition was -6.8% (inactive).

As to `COc1ccccc1NC(=O)Cc1csc(NC(=O)c2ccccc2)n1`, the inhibition is 5.9% (inactive). The value for `N/C(COc1ncn(-c2ccccc2)n1)=N\S(=O)(=O)c1ccc(Cl)cc1Cl` was 9.1% (inactive); that for `CCN(CC)c1ccc(NC(=O)c2cccc(C)c2)cc1S(=O)(=O)Nc1ccccc1OC` was 53.3% (active).

With `CCNS(=O)(=O)c1ccc(NC(=S)NCc2ccco2)cc1`, the inhibition was 35.3% (inactive). With `COc1ccc(C(=O)C2CCCN(C(=O)COc3ccc(C(C)=O)cc3)C2)cc1F` (stereo not given) the figure was 57.4% (active); with `CCOC(=O)c1sc(=S)n(-c2ccccc2)c1N`, -2.1% (inactive); with `CC(=O)c1cn(CCCCCCCn2cc(C(C)=O)c(=O)[nH]c2=O)c(=O)[nH]c1=O`, 1.5% (inactive). With `Fc1ccc(NC(=S)Nc2nccs2)cc1` the figure was 2.2% (inactive); with `Cc1ccc(O)c(C=Nc2ccc3[nH]ncc3c2)c1`, 51.9% (active); with `COc1cc(OC)c(C2CC(=O)N3CN(c4ccccc4C)CSC3=C2C#N)cc1OC` (stereo not given), 30.5% (inactive). The value for `O=C(CC1SC(=O)N(Cc2cccc3ccccc23)C1=O)Nc1nccs1` (stereo not given) was 9.8% (inactive).

For the compound `O=C(CSc1nc2cc(Cl)ccc2s1)Nc1cccc(S(=O)(=O)N2CCOCC2)c1`, the inhibition is 15.2% (inactive).

As for `COc1ccc(-c2nc(SC)n(C)c(=O)c2C#N)cc1OC`, the inhibition is 13.4% (inactive). The value for `Nc1ccccc1NC1CCCCC1` was 64.3% (active); that for `O=C(C[n+]1cccc(CO)c1)Nc1nc2ccccc2s1` was -3.4% (inactive); that for `O=C(CSc1ncnc2ccccc12)c1ccc2c(c1)OCCO2` was 9.1% (inactive).

For the compound `COc1cccc(NC(=O)C2CC(=O)N=C(N)S2)c1` (stereo not given), the inhibition was 15.2% (inactive). With `CCCSc1cc(NCCOC(=O)CCC)c([N+](=O)[O-])c2nonc12` the figure was 41.9% (inactive); with `Cc1ccc(C(=O)NCc2ccccc2)c(F)c1F`, 5.5% (inactive); with `O=C(O)CC(=O)Nc1ccccc1C(=O)O`, 0.5% (inactive). The value for `CN(c1ccccc1)S(=O)(=O)c1cccc(C(=O)NCCc2ccc(O)c(O)c2)c1` was 54.9% (active); that for `COC(=O)Cc1c(C)nc2nc(-c3ccco3)[nH]n2c1=O` was -34.2% (inactive). The value for `CC(=O)Nc1ccc(S(=O)(=O)N2CCN(C(=O)c3cccnc3)CC2)cc1` was 17.8% (inactive); that for `COc1ccc(NC(=O)c2cccc(S(=O)(=O)Nc3ccc(Br)cc3)c2)cn1` was 12.5% (inactive); that for `O=C(CCN1CCCCCC1)Nc1ccc(F)c(F)c1` was -7.5% (inactive). For the compound `NNC(=O)c1cccc(O)c1`, the inhibition was 10% (inactive). The value for `Cc1ccc(NCc2ccc(O)c3ncccc23)cc1C` was 55.8% (active); that for `CCC(=O)Nc1ccc2ccccc2c1` was 12% (inactive). Turning to `COc1cc(C(=O)NNC(=S)Nc2ccc(S(N)(=O)=O)cc2)cc(OC)c1OC`, the inhibition is 56.6% (active). Turning to `COc1ccc(NC(=O)c2ccc3nccnc3c2)cc1`, the inhibition is -5.2% (inactive).

For `CN(C)S(=O)(=O)c1cccc(NC(=S)Nc2ccc3cn[nH]c3c2)c1`, the inhibition was 44.4% (inactive).
